In PubChem BioAssay AID372 (MTDP, 2006):
About 770 (0.77%) of roughly 100,000 compounds were called active. Rule as the data show it: active = inhibition above about 50%; inactive = the rest. Shown is part of a subset that was picked to be rich in actives.

target: Gag-Pol polyprotein (Human immunodeficiency virus type 1 group M subtype B (isolate HXB2)) (UniProt P04585); experiment: RNase H inhibition, HIV 1 Gag Pol polyprotein, FRET biochemical assay, screening (AID 372); settings: HIV-1 RT RNase H, FRET RNA/DNA substrate fluorescence; at 10 µM; stronger effect = higher value

SMILES | inhibition
CS(=O)(=O)N(Cc1ccc(C(=O)Nc2cccc(C(F)(F)F)c2)cc1)c1ccccc1 | 58% (active)
COc1ccccc1OCCOC(=O)Nc1ccc(Cl)c(Cl)c1 | 10% (inactive)
O=C(/C=C/c1ccccc1)C1=C(O)C(=O)N(c2ccccc2)C1c1cccc([N+](=O)[O-])c1 (stereo unspecified) | 10% (inactive)
O=c1c2ccccc2c(-c2ccccc2)nn1Cc1cccc(Br)c1 | 15% (inactive)
C=CCOc1ccccc1/C=N/NC(=O)c1cccc(I)c1 | 10% (inactive)
O=C(/C=C/c1ccccc1Cl)c1c(-c2ccccc2)c2cc(Cl)ccc2[nH]c1=O | 35% (inactive)
COc1ccc(-n2cccc2/C=C2\C(=O)NC(=S)N(c3ccc(Br)cc3)C2=O)cc1 | 32% (inactive)
O=C1NC(=S)N(c2cccc(Cl)c2Cl)C(=O)/C1=C/c1ccc(I)o1 | 45% (inactive)
COc1ccccc1CC(=O)Nc1cc(C)ccn1 | 53% (active)
O=C(Nc1cccc(C(F)(F)F)c1)c1ccc(I)cc1 | 1% (inactive)
COc1ccccc1OCC(=O)N/N=C/c1ccc(C)cc1C | 11% (inactive)
COc1ccc(C(=O)Nc2ccc3oc(-c4ccc(OC)c(Cl)c4)nc3c2)cc1Cl | 30% (inactive)
O=C(COc1cccc(Cl)c1)N=Nc1c(O)[nH]c(=O)[nH]c1=O | 10% (inactive)
Cc1c(Cl)cccc1-c1ccc(/C=N/N=C2\NC(=O)CS2)o1 | 55% (active)
COc1cc(OC)c(NC(=O)C(Cl)(Cl)Cl)cc1Cl | 2% (inactive)
O=C(Nc1ccc(NC(=O)c2cc([N+](=O)[O-])cc([N+](=O)[O-])c2)cc1)c1cccc(Br)c1 | 12% (inactive)
COc1ccc(/C=C\C(=O)c2c(-c3ccccc3)c3cc(C)ccc3[nH]c2=O)cc1 | 7% (inactive)
O=C(/C=C/c1ccc(-c2ccc(Cl)cc2Cl)o1)c1ccccc1 | 13% (inactive)
CCOC(=O)C1=C(C)N=c2s/c(=C\c3ccc(-c4cc(C)c(C)c([N+](=O)[O-])c4)o3)c(=O)n2C1c1ccc2c(c1)OCO2 (stereo unspecified) | 50% (active)
O=C1C(=O)N(CN2CCOCC2)c2ccc(Br)cc21 | 18% (inactive)
Cc1ccc(NC(=O)/C=C/c2cccc(C(F)(F)F)c2)cc1 | 12% (inactive)
O=c1/c(=C/c2ccc(-c3ccccc3)o2)sc2nc3ccccc3n12 | 9% (inactive)
COC(=O)C1=C(C(=O)OC)SC(=C2C(=S)C(C)(C)N(C(=O)/C=C/c3ccc(OC)c(OC)c3)c3ccc(C)cc32)S1 | 40% (inactive)
CCC(=O)Nc1sc(Cc2ccccc2)c(C)c1C(N)=O | 1% (inactive)
CCN(CC)CCCCCCOc1ccccc1OC | 8% (inactive)
COc1ccc(C2CC(=O)C3=C(C2)NC(C)=C(C(=O)OC2CCCC2)C3c2ccc3c(c2)OCO3)cc1 (stereo unspecified) | 3% (inactive)

SMILES | inhibition
COc1ccccc1/C=C1\SC(NC(C)=O)=NC1=O | 17% (inactive)
N#C/C(=C\c1cccc([N+](=O)[O-])c1)c1nc(-c2cc3cc([N+](=O)[O-])ccc3oc2=O)cs1 | 7% (inactive)
O=S(=O)(Nc1cccc(C(F)(F)F)c1)c1ccc(F)cc1 | 0% (inactive)
Cc1sc(NC(=O)c2ccccc2C(=O)O)c(C#N)c1C | 3% (inactive)
Cc1ccc(-c2ccccc2)n1-c1cccc2cccnc12 | 7% (inactive)
N=C1/C(=C/c2ccc(-c3ccc(Cl)cc3Cl)o2)C(=O)N=C2SC(c3ccccc3)=NN12 | 2% (inactive)
CS(=O)(=O)N(CC(=O)NCCSCc1ccccc1Cl)c1ccc(Br)cc1 | 50% (active)
O=C(Nc1ccc(Cl)cc1Cl)c1ccccc1Cl | 3% (inactive)
S=C(NCCc1c[nH]c2ccccc12)Nc1ccc(Cl)c(Cl)c1 | 49% (inactive)
Cc1ccc(C(=O)NC(=S)Nc2c(C)cccc2C)cc1 | 53% (active)
CCOC(=O)c1c(NC(=O)CN2C(=O)S/C(=C\c3ccccc3)C2=O)sc2c1CCCC2 | 10% (inactive)
Cc1ccc2nc(-c3ccc(NC(=O)CCc4ccccc4)cc3)sc2c1 | 5% (inactive)
O=C1NC(=S)S/C1=C\c1ccccc1OCCOc1ccccc1Cl | 46% (inactive)
Cc1ccc(-c2nc3cc(Cl)ccc3o2)cc1NC(=O)Cc1ccccc1 | 55% (active)
O=C(Cc1ccc(Cl)cc1)Nc1cccc(-c2nc3cc(Cl)cc(Cl)c3o2)c1 | 2% (inactive)
O=C(Nc1ccc(Cl)cc1)c1cccc(N2C(=O)c3cccnc3C2=O)c1 | 0% (inactive)
O=[N+]([O-])c1ccc(NC(=S)Nc2ccccc2)c(O)c1 | 2% (inactive)
Cc1ccc(Cl)cc1NC(=O)c1ccc(CN(c2ccccc2)S(C)(=O)=O)cc1 | 10% (inactive)
CC(C)OC(=O)COc1ccc2c(c1)oc(=O)c1ccccc12 | 0% (inactive)
O=C(Nc1ccc([N+](=O)[O-])cc1)c1ccc(-c2cccc(Cl)c2)o1 | 10% (inactive)
C=CCN1C(=O)/C(=C\c2ccc(-c3ccc(Br)cc3)o2)C(=O)NC1=S | 32% (inactive)
Cc1ccc(-c2nc3ccccc3o2)cc1NC(=O)COc1ccccc1 | 8% (inactive)
COc1cc(/C=C2\SC(N)=NC2=O)ccc1OCc1cccc2ccccc12 | 52% (active)
O=C(Oc1ccc2oc(=O)sc2c1)c1ccccc1 | 6% (inactive)
CCC(=O)c1cc(Cl)ccc1NC(=O)c1ccc(Br)cc1 | 10% (inactive)
CC(=O)Nc1ccc(NC(=S)NC(=O)c2cccc(Br)c2)cc1 | 0% (inactive)

SMILES | inhibition
CC(C)c1ccc(/C=C/C(=O)NC(=S)Nc2ccc(S(=O)(=O)N=C(N)N)cc2)cc1 | 41% (inactive)
O=C1S/C(=C/c2ccc(F)cc2)C(=O)N1CNc1ccc(I)cc1 | 4% (inactive)
COc1ccc(N2C(=O)/C(=C\c3ccc(OC)c(O)c3)SC2=S)cc1 | 4% (inactive)
COc1ccc2ccccc2c1-c1cc(C(=O)N/N=C/c2ccc(C)cc2)[nH]n1 | 13% (inactive)
CC(=O)Oc1ccc(-c2cccc(C(=O)OC(C)C)c2)cc1 | 9% (inactive)
COc1cc(C(=O)NC(=S)Nc2cccc(-c3nc4ncccc4o3)c2C)cc(OC)c1OC | 17% (inactive)
Cc1cc(C)nc(SCC(=O)c2ccc(F)cc2)n1 | 13% (inactive)
CCOCCOC(=O)C1=C(C)NC2=C(C(=O)CCC2)C1c1ccc(CC)cc1 (stereo unspecified) | 12% (inactive)
Cc1ccccc1NC1=C(Cl)C(=O)N(c2cccc(C)c2C)C1=O | 9% (inactive)
Cc1ccc(C(=O)NC(=S)Nc2ccc3oc(-c4ccc(Cl)cc4)nc3c2)cc1C | 8% (inactive)
O=C1NC(=S)S/C1=C/c1ccc(O)c(Br)c1 | 3% (inactive)
CCOc1ccc(/C=C2\C(=O)NC(=O)N(c3cc(C(F)(F)F)ccc3Cl)C2=O)cc1OC | 11% (inactive)
O=C(Nc1cccc(Cl)c1)OCCOc1cccc(F)c1 | 58% (active)
Cc1ccc2nc(-c3cccc(NC(=O)c4ccc(C)c([N+](=O)[O-])c4)c3)oc2c1 | 6% (inactive)
Cc1ccc(-n2c(O)c(/C=C3\C=Nc4ccccc43)c(=O)[nH]c2=S)cc1 | 15% (inactive)
COc1ccc(Br)cc1CNC12CC3CC(CC(C3)C1)C2 | 6% (inactive)
COc1ccc(S(=O)(=O)N(CC(=O)NCc2ccc(Cl)cc2)Cc2ccccc2)cc1 | 60% (active)
O=C(Nc1cccc(Cl)c1Cl)c1ccc(-c2ccc(Br)cc2)o1 | 57% (active)
CCN(CC)c1ccc2cc(-c3nnc(NCc4ccc(F)cc4)s3)c(=O)oc2c1 | 0% (inactive)
O=C(COc1ccc2ccccc2c1)N/N=C/c1ccccc1 | 4% (inactive)
COc1ccc(-c2csc(/C(C#N)=C/c3ccc(O)cc3)n2)cc1OC | 24% (inactive)
CCN(CC)c1ccc(C(NC(C)=O)NC(C)=O)cc1 | 0% (inactive)
COC(=O)c1ccc(-c2ccc(/C=C3/SC(=S)N(c4ccccc4)C3=O)o2)cc1 | 4% (inactive)
CSC1=C(C#N)C(c2ccc(Cl)cc2)C(C(C)=O)=C(C)N1 (stereo unspecified) | 2% (inactive)
CCOc1ccc(N2C(=O)CSC2=S)cc1 | 0% (inactive)
CC1(C)NC(=O)N(CC(O)CN(c2cccc([N+](=O)[O-])c2)S(=O)(=O)c2ccccc2)C1=O (stereo unspecified) | 0% (inactive)

SMILES | inhibition
N/C(=C\C(=O)c1ccccc1O)C(F)(F)F | 8% (inactive)
COc1ccc(C(=O)NC(=S)Nc2ccc(Cl)cn2)cc1Br | 23% (inactive)
COc1ccccc1C/C(N)=N/OC(=O)Cc1ccc(Cl)cc1 | 22% (inactive)
Cc1cc([N+](=O)[O-])ccc1-c1ccc(/C=C2/C(=O)NC(=O)N(Cc3ccco3)C2=O)o1 | 25% (inactive)
Cc1ccc(OCCOc2cccc(/C=C3/SC(=S)NC3=O)c2)cc1 | 56% (active)
O=Cc1ccc(-c2ccc(OC(F)(F)F)cc2)o1 | 7% (inactive)
O=C(Nc1ccc(I)cc1)c1ccc([N+](=O)[O-])o1 | 0% (inactive)
CSc1nc(C)c(C(C)=O)cc1C#N | 13% (inactive)
O=C(Cn1cc(/C=C2/C(=O)NC(=O)N(c3cccc(F)c3)C2=O)c2ccccc21)Nc1ccccc1 | 46% (inactive)
O=[N+]([O-])c1ccc(N/N=C/c2ccc(O)c(Br)c2)cc1 | 50% (active)
Cc1ccc(N2C(=O)C(=Cc3ccc(O)cc3)C(=O)N(c3ccc(C)cc3)C2=S)cc1 | 56% (active)
NC(=O)c1c(N)sc2c1CCCCCCCCCC2 | 28% (inactive)
Cc1cccc(NC(=O)Nc2ccc(-c3nc4ccccc4s3)cc2)c1 | 50% (active)
Cc1ccc(N2C(=O)CC(Cc3ccc(Cl)cc3)C2=O)cc1C (stereo unspecified) | 5% (inactive)
COc1ccc(N2C(=O)/C(=C\c3ccc(O)c(O)c3)SC2=S)cc1 | 77% (active)
O=C(Nc1ccccn1)c1ccc2c(c1)C(=O)N(c1cccc3c(N4C(=O)c5ccc(C(=O)Nc6ccccn6)cc5C4=O)cccc13)C2=O | 2% (inactive)
C=CC(=O)NC1(CCC)CCCCC1 | 11% (inactive)
O=C1NC(=S)N(c2cccc(Br)c2)C(=O)/C1=C/c1cccn1-c1ccccc1 | 39% (inactive)
CCN(CC)c1ccc(-n2c(O)c(C3=c4ccccc4=NC3=O)sc2=S)cc1 | 50% (active)
COc1cc([N+](=O)[O-])ccc1-c1ccc(/C=C2/C(=O)N(c3ccc(C)cc3)N=C2C)o1 | 6% (inactive)
Cc1ccc(/C=C2\SC(=S)N(CCC(=O)Nc3ccc([N+](=O)[O-])cc3O)C2=O)cc1 | 52% (active)
O=C(Nc1ccc2ccccc2c1)c1cc(I)ccc1Cl | 23% (inactive)
COc1ccc(Cl)cc1N(CC(=O)N1CCC(C)CC1)S(=O)(=O)c1ccc(C)c([N+](=O)[O-])c1 | 6% (inactive)
